# Screening data: PubChem BioAssay, National Center for Advancing Translational Sciences (NCATS)
# Hsp90 Hop PPI: changes Hsp90-Hop TPR2A binding signal, up or down; AlphaScreen TPR2A-His6 binding biotin-Hsp90 C-terminal peptide; Potency, µM (series often up to 57 µM), for inactives: at the highest dose activity change, negative = inhibition; hit rate 0.44% among 71,000; AID 595; active = well fitted curve in either direction with a large enough effect; inconclusive = small, poorly fitted or top-dose-only effect, or another doubt; note: % is set by controls: 0 for no effect and ±100 for the full control effect
# CRE-bla Fsk: modulators of forskolin-stimulated CRE signaling in CHO cells; Potency, µM (doses to about 38.2 µM), without a hit: at the top dose activity change, negative = inhibition, most hits filed as activators; CHO CRE-bla reporter (cAMP response element driving beta-lactamase), forskolin EC10, beta-lactamase ratio; AID 662; hit rate 2.5% among 71,000; active = well fitted activation curve with a large enough effect in the signal ratio, with a control signal flat, not every such curve was filed as active; inconclusive = small, poorly fitted or top-dose-only effect, or effect the other way, or a change in a side signal; the % refers to the signal ratio; note: % of control where 0% means no effect
#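 Titrated compounds plus EC10 NKH 477 on CHO CRE-bla cells, 3 h, 37 °C. CCF4, 2 h RT. Ratio 460/530 nm → AC50.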
# 15-hLO inh: inhibitors of human 15-lipoxygenase (ALOX15) | P16050 | purified 15hLO-1, xylenol orange hydroperoxide absorbance | Potency, µM (highest dose often 57.1 µM), for the others: at the top dose activity change, negative = inhibition, usual class: inhibitors | hit rate 1.4% among 74,000 | AID 887; note: % is set by controls: 0 for no effect and ±100 for the full control effect; nearly all actives have a fitted effect of over 55% in size
#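 40 nM 15hLO-1 + cpd, 15 min RT; start w/ 50 uM AA (final), 6 min RT; stop/detect w/ 200 uM XO + 300 uM Fe(II) in 50 mM H2SO4, 30 min; A573/A405. Buffer 25 mM Hepes pH 7.5, 0.01% Triton X-100. No-enzyme wells as negative control.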
# Tau filament bind: binders of human tau filaments; hit rate 2% among 71,000; Potency, µM (top dose mostly 57.1 µM), for inactives: at the highest dose activity change, negative = inhibition; recombinant tau filaments, thioflavin S fluorescence, 15 h; filaments grown with octadecylsulfate alongside compound; AID 596; P10636;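 note: % is set by controls: 0 for no effect and ±100 for the full control effect; actives lower thioflavin S fluorescence by blocking filaments or displacing dye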
#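 Read-out: ThS fluorescence, 450 nm excitation/510 nm emission; lower signal marks blocked filament formation or displaced dye. Tau at 1 uM with 30 uM ODS, 10 uM ThS, 5 mM DTT, 100 mM NaCl, 10 mM HEPES pH 7.4; 15 h, 37 C.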
# IkB signaling: suppresses IkB signaling in ABC-DLBCL reporter cells; ABC-DLBCL IkBa-CBG/CBR dual luciferase ratio, 4 h; response scale: scaled: untreated 0%, proteasome inhibitor 100%; Potency, µM (doses to about 57.1 µM), inactives show at the highest dose IkBa stabilization activation; hit rate 0.04% among 110,000; AID 445; active = well fitted curve in the direction sought with a large enough effect in the signal ratio, not every such curve was filed as active; inconclusive = small, poorly fitted or top-dose-only effect, or a change in a side signal; the % refers to the signal ratio;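 note: the direction sought is a rising ratio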
#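 In this assay, an IκBα–CBG68 fusion accumulates when IKK-driven degradation is blocked; native CBR normalizes for cell number. OCI-Ly3 cells were treated 4 h with compound and doxycycline, then green and red light read after Chroma-Glo addition.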
# Numbers without * were called inactive; ? = inconclusive; . = no result shown; [ ] = another dose, or the depositor's remark. The list is not random: actives were taken first. Their share in the collection is about 3.6%. Unless noted, calls come from the whole dose curve; as a rule, active = well fitted curve in the direction sought with a large enough effect; inconclusive = small, poorly fitted or top-dose-only effect, or another doubt; inactive = no such curve, though single readings can be large; an effect the other way counts as inactive or inconclusive. Potency is the fitted concentration of half-maximal effect.
SMILES,Hsp90 Hop PPI,CRE-bla Fsk,15-hLO inh,Tau filament bind,IkB signaling
Cc1cccc(-c2nc(SCC(=O)NCC3CCCO3)c3c(=O)n(C)c(=O)n(C)c3n2)c1 (stereo unspecified),.,.,.,.,0.5%
CSc1nc(NC(C)(C)C)nc(N2CCOCC2)n1,1.6%,12.6µM*,-4.0%,-8.1%,6.1%
C=CCn1c(N)c(C(=O)OCCC)c2nc3ccccc3nc21,8.6%,10µM*,-1.7%,-7.5%,2.3%
Cc1nn(-c2ccc(F)cc2)c2nc(N)c(C#N)c(-c3cccs3)c12,7.6%,7.94µM*,?,90.9%,4.4%
CCSc1nc(-c2ccc(OC)cc2)ccc1C#N,25.1µM*,?,-20.5%,12.9%,1.5%
CCc1ccc(CNC(=O)c2cnc3sc(N4CCCCC4)nn3c2=O)cc1,.,.,.,.,-2.9%
Cc1cccc(-c2nc(S(=O)(=O)c3ccccc3)c(N3CCN(c4ccccc4)CC3)o2)c1,.,.,.,.,-0.8%
O=C(CSc1nnc(C2CC2)n1Cc1ccccc1)c1cc2ccccc2o1,-9.0%,?,-5.0%,10µM*,1.7%
Cc1cc(-c2ccc(N=Nc3cc(S(=O)(=O)O)c4ccccc4c3N)c(C)c2)ccc1N=Nc1cc(S(=O)(=O)O)c2ccccc2c1N,1.26µM*,-10.1%,0.398µM*,0.02µM*,-9.3%
CC(=O)Oc1cc(-c2coc3cc(OC(C)=O)c(OC(C)=O)c(OC(C)=O)c3c2=O)cc(OC(C)=O)c1OC(C)=O,.,.,15.8µM*,.,.
O=C(Oc1ccc2c(c1)OCO2)c1cc2c(s1)CCC2,15.4%,8.9%,20µM*,-29.7%,-0.1%
O=C(C1COc2ccccc2O1)N1CCc2ccccc21 (stereo unspecified),4.3%,?,15.8µM*,-6.2%,0.7%
CC1(C)Cc2c(c(-c3ccccc3)[nH]c(=O)c2C#N)CO1,-0.2%,?,10.6%,-2.7%,-0.7%
O=C(CCCCCn1c(=O)[nH]c2ccccc2c1=O)NCc1ccccc1,.,.,.,.,-0.2%
CCOC(=O)c1cc(-c2ccc(N)cc2)sc1N,-26.0%,?,25.1µM*,25.1µM*,-0.7%
Cc1ccc(-c2cc3nc(C)cc(NCc4ccco4)n3n2)cc1,18.2%,12.6µM*,-11.3%,37.0%,?
O=C(c1c(Cl)cccc1Cl)N1CCN(c2ccccn2)CC1,1.0%,-4.1%,-1.2%,-11.7%,0.0%
N#CCc1nc(CSc2nc3ccccc3s2)cs1,1.1%,0.4%,-19.6%,-18.7%,0.5%
Cc1ccc(CNC(=O)CCCn2c(=O)[nH]c3ccc(Br)cc3c2=O)cc1,.,.,.,.,1.0%
Cn1c(C(=O)N2COCC2(C)C)cc2c(=O)n3ccccc3nc21,0.0%,10µM*,-0.6%,4.1%,-2.1%
COCCn1c(-c2ccco2)nc2nc3ccccc3nc21,-1.6%,7.94µM*,-14.6%,-15.2%,2.6%
CCc1nc(N2CCOCC2)c(C#N)c2c1COC(C)(C)C2,-1.4%,?,-5.9%,23.8%,-1.8%
Cc1cc(Cl)ccc1Nc1sc(C(=O)c2cc3cc(Cl)ccc3o2)c(N)c1C#N,-6.6%[11 µM],?,-4.5%[11.4 µM],3.16µM*,6.6%[11.4 µM]
CCOc1ccc(NS(=O)(=O)c2ccc(C)c(C(=O)O)c2)cc1,.,.,-1.2%,.,.
O=C(Nc1ccc2c(c1)OCO2)c1ccc(CN2CCOCC2)cc1,-22.3%,1.0%,-28.6%,15.8µM*,-1.3%
SMILES,Hsp90 Hop PPI,CRE-bla Fsk,15-hLO inh,Tau filament bind,IkB signaling
O=C(CSc1nc2ccccc2c2nc(-c3ccccc3)nn12)Nc1ccc(Br)cc1,.,.,.,.,0.6%
Cc1noc(C)c1COC(=O)Cc1ccc(Cl)c(Cl)c1,?,2.8%,25.1µM*,6.5%,7.2%
O=c1cc(O)cc(/C=C\c2ccc(O)c(O)c2)o1,12.6µM*,-5.5%,0.794µM*,0.9%,6.5%
CCOC(=O)c1c(C)[nH]c(C(=O)OCC(=O)Nc2cc(C)ccc2OC)c1C,-1.0%,?,-17.0%,14.6%,-0.6%
O=C(Nc1ccccc1C(F)(F)F)c1ccc(F)c(S(=O)(=O)N2CCc3ccccc3C2)c1,.,.,.,.,2.1%
COc1cc(OC)cc(-c2cc3nc4c(c(N5CCN(c6ncccn6)CC5)n3n2)CCCC4)c1,10.6%,3.16µM*,-5.6%,22.8%,1.1%
